Data as given in PubChem BioAssay (EPA / NIEHS).
Calls of active or inactive are those of the source. Rule for the calls: active = hit-call score of the fitted dose curve at least 0.9, where 1 is the maximum; inactive = score below 0.9.

Columns and labels:
Conditions in all cases: mRNA level, 48 h; actives raise or lower the signal
[1] = read-out: Cytochrome P450 (CYP1A2), CYP1A2 (gene 1544); assay: LTEA_HepaRG_CYP1A2: Life Technologies and Expression Analysis (LTEA) Assay for Cytochrome P450 (CYP1A2) using HepaRG (AID 2283479)
Procedure, shortened: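 HepaRG, 48 h exposure, top 100 uM, half-log 8-pt, 0.5% DMSO vehicle, duplicates. Readout: TaqMan qRT-PCR of CYP1A2 mRNA, housekeeping-normalized (ACTB/GAPDH/POLR2A). Gain/loss fit relative to DMSO baseline.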

[2] = read-out: cysteine-aspartic acid protease (CASP8), CASP8 (gene 841); assay: LTEA_HepaRG_CASP8: Life Technologies and Expression Analysis (LTEA) Assay for cysteine-aspartic acid protease (CASP8) using HepaRG (AID 2283480)
Procedure, shortened: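 Differentiated HepaRG cells in serum-free induction medium, 48 h exposure, eight-point half-log series from 100 uM in 0.5% DMSO, duplicates. CASP8 mRNA by qRT-PCR, normalized to ACTB, GAPDH, POLR2A; bidirectional fit versus DMSO.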

[3] = read-out: Cytochrome P450 (CYP2B6), CYP2B6 (gene 1555); assay: LTEA_HepaRG_CYP2B6: Life Technologies and Expression Analysis (LTEA) Assay for Cytochrome P450 (CYP2B6) using HepaRG (AID 2283481)
Procedure, shortened: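 Read-out is CYP2B6 mRNA by TaqMan qRT-PCR, normalized to three housekeeping genes and fitted bidirectionally against 0.5% DMSO baseline. Human HepaRG cells received test chemicals for 48 h, top concentration 100 uM, half-log dilutions.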

[4] = read-out: Cytochrome P450 2C19 (Homo sapiens) (UniProt P33261); assay: LTEA_HepaRG_CYP2C19: Life Technologies and Expression Analysis (LTEA) Assay for CYP2C19 using HepaRG (AID 2283482)
Procedure, shortened: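 HepaRG, 48 h chemical exposure, 8-pt half-log series from 100 uM in 0.5% DMSO, duplicates. Readout: CYP2C19 mRNA by TaqMan qRT-PCR, housekeeping-normalized. Bidirectional fit vs DMSO baseline; phenobarbital 1mM as induction control.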

CYP2C8 (gene 1558) = assay: LTEA_HepaRG_CYP2C8: Life Technologies and Expression Analysis (LTEA) Assay for CYP2C8 using HepaRG (AID 2283483)
Procedure, shortened: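 Differentiated HepaRG cells in serum-free induction medium exposed 48 h in duplicate to 8 half-log concentrations from 100 uM in 0.5% DMSO. CYP2C8 mRNA by qRT-PCR normalized to ACTB, GAPDH, POLR2A; bidirectional fit versus DMSO.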

CYP2C9 (gene 1559) = assay: LTEA_HepaRG_CYP2C9: Life Technologies and Expression Analysis (LTEA) Assay for CYP2C9 using HepaRG (AID 2283484)
Procedure, shortened: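 Differentiated human HepaRG cells in serum-free induction medium were exposed 48 h to chemicals in 8-point half-log series from 100 uM (0.5% DMSO), in duplicate. CYP2C9 mRNA was measured by qRT-PCR, normalized to ACTB/GAPDH/POLR2A, with bidirectional fitting versus DMSO.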

CYP2E1 (gene 1571) = assay: LTEA_HepaRG_CYP2E1: Life Technologies and Expression Analysis (LTEA) Assay for CYP2E1 using HepaRG (AID 2283485)
Procedure, shortened: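 Differentiated HepaRG cells were treated in duplicate for 48 h with chemicals in 0.5% DMSO, from 100 uM downward in half-log dilutions. RNA was then analysed by qRT-PCR for CYP2E1 induction or loss.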

CYP4A11 (gene 1579) = assay: LTEA_HepaRG_CYP4A11: Life Technologies and Expression Analysis (LTEA) Assay for CYP4A11 using HepaRG (AID 2283486)
Procedure, shortened: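 CYP4A11 transcript levels were quantified by TaqMan qRT-PCR after HepaRG human liver cells were treated for 48 hours with test chemicals (top 100 uM, half-log dilutions, 0.5% DMSO). Gain or loss of signal was fitted relative to DMSO.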

[5] = read-out: Cytochrome P450 3A4 (Homo sapiens) (UniProt P08684); assay: LTEA_HepaRG_CYP3A4: Life Technologies and Expression Analysis (LTEA) Assay for CYP3A4 using HepaRG (AID 2283487)
Procedure, shortened: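 In a human hepatic line (HepaRG), duplicate wells were treated 48 h with up to 100 uM chemical in half-log dilutions. Endpoint: CYP3A4 mRNA induction or loss relative to 0.5% DMSO vehicle, by qRT-PCR.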

[6] = read-out: DNA damage-inducible transcript 3 (DDIT3), DDIT3 (gene 1649); assay: LTEA_HepaRG_DDIT3: Life Technologies and Expression Analysis (LTEA) Assay for DNA damage-inducible transcript 3 (DDIT3) using HepaRG (AID 2283488)
Procedure, shortened: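 Changes in DDIT3 transcript, in either direction relative to 0.5% DMSO vehicle, were quantified by TaqMan qRT-PCR after 48 h chemical exposure of HepaRG cells at 8 concentrations, maximum 100 uM.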

[7] = read-out: Pro-epidermal growth factor (Homo sapiens) (UniProt P01133); assay: LTEA_HepaRG_EGF: Life Technologies and Expression Analysis (LTEA) Assay for Epidermal growth factor (EGF) using HepaRG (AID 2283489)
Procedure, shortened: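 qRT-PCR readout of EGF transcript after 48 h chemical exposure of HepaRG cells; eight concentrations from 100 uM down in half-log steps, duplicate wells, 0.5% DMSO vehicle. Bidirectional curve fitting against DMSO baseline.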

[8] = read-out: Early growth response protein 1 (EGR1) transcription factor, EGR1 (gene 1958); assay: LTEA_HepaRG_EGR1: Life Technologies and Expression Analysis (LTEA) Assay for Early growth response protein 1 (EGR1) transcription factor using HepaRG (AID 2283490)
Procedure, shortened: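 Differentiated HepaRG cells in serum-free induction medium exposed 48 hours, duplicate, to 8 half-log concentrations up to 100 uM in 0.5% DMSO. EGR1 mRNA measured by TaqMan qRT-PCR, normalized to ACTB, GAPDH, POLR2A; bidirectional fit versus DMSO.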

[9] = read-out: Ezrin (EZR), EZR (gene 7430); assay: LTEA_HepaRG_EZR: Life Technologies and Expression Analysis (LTEA) Assay for Ezrin (EZR) using HepaRG (AID 2283491)
Procedure, shortened: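 Gain or loss of EZR mRNA is scored relative to 0.5% DMSO in human HepaRG cultures treated 48 h with test chemicals in duplicate, eight half-log concentrations from 100 uM.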

CYP3A5 (gene 1577) = assay: LTEA_HepaRG_CYP3A5: Life Technologies and Expression Analysis (LTEA) Assay for CYP3A5 using HepaRG (AID 2283493)
Procedure, shortened: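 mRNA induction or loss of CYP3A5 assessed in HepaRG after 48 h dosing, 100 uM top concentration, duplicate wells; TaqMan qRT-PCR with ACTB, GAPDH, POLR2A normalization; 0.5% DMSO as negative control.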

[10] = read-out: Fatty Acid-Binding Protein 1 (FABP1), FABP1 (gene 2168); assay: LTEA_HepaRG_FABP1: Life Technologies and Expression Analysis (LTEA) Assay for Fatty Acid-Binding Protein 1 (FABP1) using HepaRG (AID 2283494)
Procedure, shortened: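 Differentiated human HepaRG cells exposed 48 h in serum-free induction medium to eight half-log concentrations up to 100 uM (0.5% DMSO), duplicate. FABP1 mRNA by qRT-PCR, normalised to ACTB, GAPDH, POLR2A; bidirectional fitting against DMSO.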

[11] = read-out: Cytochrome P450 7A1 (Homo sapiens) (UniProt P22680); assay: LTEA_HepaRG_CYP7A1: Life Technologies and Expression Analysis (LTEA) Assay for Cytochrome P450 7A1 (CYP7A1) using HepaRG (AID 2283496)
Procedure, shortened: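 Gene expression endpoint in human HepaRG liver cells treated for 48 h with test chemicals (up to 100 uM, 0.5% DMSO). Values come from bidirectional concentration-response fitting versus DMSO.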

[12] = read-out: Cytochrome P450 (CYP24A1), CYP24A1 (gene 1591); assay: LTEA_HepaRG_CYP24A1: Life Technologies and Expression Analysis (LTEA) Assay for Cytochrome P450 (CYP24A1) using HepaRG (AID 2283478)
Procedure, shortened: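 qRT-PCR read-out: CYP24A1 transcript levels normalized to three housekeeping genes, bidirectional curve fits against 0.5% DMSO baseline. Human HepaRG cells treated 48 h with chemicals at eight concentrations from 100 uM in half-log steps.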

[13] = read-out: Cytochrome P450 3A7 (Homo sapiens) (UniProt P24462); assay: LTEA_HepaRG_CYP3A7: Life Technologies and Expression Analysis (LTEA) Assay for CYP3A7 using HepaRG (AID 2283492)
Procedure, shortened: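 CYP3A7 transcript levels were read by TaqMan qRT-PCR on Fluidigm arrays after 48 h chemical exposure of human HepaRG cells, with housekeeping-gene normalisation. Eight half-log concentrations up to 100 uM in 0.5% DMSO were tested in duplicate.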

[14] = read-out: Cytochrome P450 4A22 (Homo sapiens) (UniProt Q5TCH4); assay: LTEA_HepaRG_CYP4A22: Life Technologies and Expression Analysis (LTEA) Assay for Cytochrome P450 4A22 (CYP4A22) using HepaRG (AID 2283495)
Procedure, shortened: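 HepaRG, 48 h post-plating -> serum-free induction medium; dosed 48 h, duplicate, 8 conc. (100 uM top, half-log), 0.5% DMSO. Readout: CYP4A22 mRNA by qRT-PCR, ACTB/GAPDH/POLR2A normalization; gain/loss fit relative to DMSO.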

[15] = read-out: Glutathione S-Transferase (GSTA2), GSTA2 (gene 2939); assay: LTEA_HepaRG_GSTA2: Life Technologies and Expression Analysis (LTEA) Assay for Glutathione S-Transferase (GSTA2) using HepaRG (AID 2283497)
Procedure, shortened: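 Differentiated human HepaRG cells were exposed in duplicate for 48 h in serum-free induction medium, 8 points from 100 uM top in half-log steps, 0.5% DMSO. GSTA2 mRNA was measured by TaqMan qRT-PCR, normalized to ACTB, GAPDH and POLR2A; bidirectional fit versus DMSO.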

Measured: AC50

Sequence of Cytochrome P450 3A7 (Homo sapiens) (P24462 whole entry, looked up): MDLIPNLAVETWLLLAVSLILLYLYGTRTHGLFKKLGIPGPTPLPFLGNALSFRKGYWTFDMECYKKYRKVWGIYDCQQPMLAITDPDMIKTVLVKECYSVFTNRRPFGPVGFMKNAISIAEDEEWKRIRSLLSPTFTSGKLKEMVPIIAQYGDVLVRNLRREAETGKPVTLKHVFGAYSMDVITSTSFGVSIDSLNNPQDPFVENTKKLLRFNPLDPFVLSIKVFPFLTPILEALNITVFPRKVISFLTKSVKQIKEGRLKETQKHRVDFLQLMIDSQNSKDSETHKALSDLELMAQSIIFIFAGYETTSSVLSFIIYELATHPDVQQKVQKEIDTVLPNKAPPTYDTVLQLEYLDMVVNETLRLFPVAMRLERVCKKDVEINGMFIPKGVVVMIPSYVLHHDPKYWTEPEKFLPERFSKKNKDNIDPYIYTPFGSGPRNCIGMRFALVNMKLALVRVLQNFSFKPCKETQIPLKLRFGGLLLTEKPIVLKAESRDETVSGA
Sequence of Cytochrome P450 2C19 (Homo sapiens) (P33261 whole entry, looked up): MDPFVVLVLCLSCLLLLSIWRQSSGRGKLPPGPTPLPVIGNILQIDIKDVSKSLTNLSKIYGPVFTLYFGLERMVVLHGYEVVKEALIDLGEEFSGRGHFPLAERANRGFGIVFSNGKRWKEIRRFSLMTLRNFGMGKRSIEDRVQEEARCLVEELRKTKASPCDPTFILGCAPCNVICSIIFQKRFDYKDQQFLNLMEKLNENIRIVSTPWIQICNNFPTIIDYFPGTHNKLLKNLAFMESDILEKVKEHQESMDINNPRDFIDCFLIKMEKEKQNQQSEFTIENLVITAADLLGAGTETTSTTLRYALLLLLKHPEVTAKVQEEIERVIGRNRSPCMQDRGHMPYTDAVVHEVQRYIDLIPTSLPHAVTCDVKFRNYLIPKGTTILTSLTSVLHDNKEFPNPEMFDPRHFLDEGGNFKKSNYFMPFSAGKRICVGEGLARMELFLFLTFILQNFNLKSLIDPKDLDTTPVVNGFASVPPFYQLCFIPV
Sequence of Cytochrome P450 3A4 (Homo sapiens) (P08684 whole entry, looked up): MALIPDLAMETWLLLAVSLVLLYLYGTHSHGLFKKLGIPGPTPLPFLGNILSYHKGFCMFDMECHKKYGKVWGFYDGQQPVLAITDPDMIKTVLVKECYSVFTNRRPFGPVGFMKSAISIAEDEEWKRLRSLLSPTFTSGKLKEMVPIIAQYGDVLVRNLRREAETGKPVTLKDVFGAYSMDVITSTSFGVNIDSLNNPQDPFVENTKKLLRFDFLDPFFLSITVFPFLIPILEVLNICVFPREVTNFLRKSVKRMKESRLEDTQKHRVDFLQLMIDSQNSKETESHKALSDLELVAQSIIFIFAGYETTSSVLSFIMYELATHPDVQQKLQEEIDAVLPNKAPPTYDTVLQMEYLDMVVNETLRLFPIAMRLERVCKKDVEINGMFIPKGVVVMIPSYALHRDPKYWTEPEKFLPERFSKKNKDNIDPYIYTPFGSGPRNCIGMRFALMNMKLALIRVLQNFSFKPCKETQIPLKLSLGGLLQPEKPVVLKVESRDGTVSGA

CC(C)(C)c1cc(C(C)(C)C)c(O)c(C(C)(C)C)c1
active: [1] 5.21 µM | [3] 8.66 µM | CYP2E1 (gene 1571) 17 µM | [5] 8.55 µM | [10] 14.1 µM | [11] 16.6 µM
not listed: [12] | [13] | [14] | [15]
inactive: all other assays above

CCCOc1sc(C(=O)N2CCC(c3cc(CN)ccc3F)CC2)c(C)c1Br
active: [3] 1.96 µM
not listed: [6] | [13] | [14] | [15]
inactive: all other assays above

COc1ccc([N+](=O)[O-])cc1N
active: [1] 50 µM | [3] 20.7 µM
not listed: [12] | [13] | [14] | [15]
inactive: all other assays above

COCC(C)O (configuration not stated)
inactive: all assays above

CCC(C)(C)C1CCC(O)CC1 (configuration not stated)
active: [3] 16 µM
not listed: [6] | [12] | [14] | [15]
inactive: all other assays above

CCCCCCCCCCCCc1ccccc1S(=O)(=O)O
active: [1] 84.6 µM | [3] 84.5 µM | [4] 87.3 µM | CYP2C8 (gene 1558) 82.3 µM | CYP2C9 (gene 1559) 83.3 µM | CYP2E1 (gene 1571) 78.3 µM | CYP4A11 (gene 1579) 80.7 µM | [5] 89.6 µM | [7] 50 µM | [13] 88 µM | [10] 66.4 µM | [14] 79.6 µM | [11] 93.7 µM
inactive: [2] | [8] | [9] | CYP3A5 (gene 1577)

CCc1nn(C2CCCCC2)c2cc(C3(C#N)CCC(C(=O)O)CC3)ccc12 (configuration not stated)
inactive: [2] | CYP3A5 (gene 1577)
active: [1] 91 µM | [3] 82.8 µM | [4] 63.3 µM | CYP2C8 (gene 1558) 79.8 µM | CYP2C9 (gene 1559) 63.4 µM | CYP2E1 (gene 1571) 60.6 µM | CYP4A11 (gene 1579) 50.6 µM | [5] 82.2 µM | [7] 50 µM | [8] 12.1 µM | [9] 0.313 µM | [13] 87.8 µM | [10] 88.2 µM | [11] 63.3 µM
